Test systems include NCI-H23 lung; NCI-H226 lung; NCI-H322M lung; HOP-62 NSCLC; NCI-H460 lung; HOP-92 NSCLC; NCI-H522 lung; A549/ATCC NSCLC; 786-0 renal; COLO 205 colon; DU-145 prostate; K-562 leukemia; MALME-3M melanoma; MDA-MB-231 breast; RXF 393 renal; SF-268 CNS; SF-295 CNS; SF-539 CNS; UACC-257 melanoma; M14 melanoma.
What all share (test): NCI-60 one-dose screen, 48 h (100 = growth as untreated, 0 = no growth, -100 = all killed)
What all share (conditions): 10 µM unless noted

This is part of a sample that, as a whole, favours compounds with a hit. Of some 83,000 tested, about 20% had one in any assay.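 In brief: 96-well plates, 48 h treatment, single concentration, percent growth endpoint.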 A number with no mark means an inactive call. The source made the active and inactive calls. The calls were made as follows: active = growth percent below 10; inactive = the rest.

Regarding `CCN(CC)CCC(C(=O)O)(c1ccccc1)c1ccccc1`, the growth with NCI-H23 lung is 95.3%; with NCI-H226 lung, 106%; in the assay with NCI-H322M lung it was 103%; with HOP-62 NSCLC, 86.5%; in the assay with NCI-H460 lung it was 105%; with HOP-92 NSCLC, 101%. The growth with NCI-H522 lung was 89.7%; in the assay with A549/ATCC NSCLC it was 110%; with 786-0 renal, 96.4%; in the assay with COLO 205 colon it was 101%; with DU-145 prostate, 107%; in the assay with K-562 leukemia, 102%. In addition, the growth in the assay on MALME-3M melanoma is 89.7%; with MDA-MB-231 breast, 99.4%; in the assay on RXF 393 renal it was 118%; in the assay on SF-268 CNS, 93.9%; with SF-295 CNS, 97%; with SF-539 CNS, 93.9%. The figures for the growth with UACC-257 melanoma and with M14 melanoma were 113% and 97%, respectively.

Consider `CCN1CCN(Cc2ccc(NC(=O)Nc3cccc(-n4ccc5c(NC(=O)c6ccccc6)nccc54)c3)cc2C(F)(F)F)CC1`, for which the growth is 92.4% with NCI-H23 lung; 99.5% with NCI-H226 lung; 101% with NCI-H322M lung; 72.6% in the assay with HOP-62 NSCLC; 96.3% in the assay on NCI-H460 lung; 60.5% in the assay with HOP-92 NSCLC. For the same compound, the growth with NCI-H522 lung is 45.6%; with A549/ATCC NSCLC it was 86.9%; in the assay with 786-0 renal it was 108%; in the assay on COLO 205 colon, 65.7%; in the assay on DU-145 prostate it was 88.8%; with K-562 leukemia, 49.3%. In addition, the growth is 64% with MALME-3M melanoma; 82% in the assay with MDA-MB-231 breast; 79.5% in the assay with RXF 393 renal; 85.3% in the assay on SF-268 CNS; 55.7% with SF-295 CNS; 81.1% with SF-539 CNS. The growth in the assay with UACC-257 melanoma is 73.9%; in the assay on M14 melanoma it was 76%.

As to `Cc1nccc2c3ccc(OCc4cn(-c5ccc(Br)cc5)nn4)cc3n(CCCc3ccccc3)c12`, the growth is 51.2% with NCI-H23 lung; 91% in the assay with NCI-H226 lung; 91.1% with NCI-H322M lung; 110% with HOP-62 NSCLC; 33.4% with NCI-H460 lung; 99.7% in the assay with HOP-92 NSCLC. For the same compound, the growth was 84.9% with NCI-H522 lung; 12.2% in the assay with A549/ATCC NSCLC; -71.4% (active) in the assay with 786-0 renal; 40.7% in the assay on COLO 205 colon; 48.6% in the assay with DU-145 prostate; 14.9% in the assay on K-562 leukemia. Besides, the growth in the assay on MALME-3M melanoma is -61.1% (active); in the assay with MDA-MB-231 breast, -1.95% (active); with RXF 393 renal, -26.2% (active); in the assay with SF-268 CNS, -15.5% (active); in the assay with SF-295 CNS it was 98.2%; with SF-539 CNS, -59.8% (active). For the same compound, the growth is -20% (active) with UACC-257 melanoma and -81.7% (active) in the assay with M14 melanoma.

`Cc1ccc(N(CC2=NCCN2)c2cccc(O)c2)cc1`: the growth is 100% with NCI-H23 lung; 100% with NCI-H226 lung; 91.5% with NCI-H322M lung; 103% with HOP-62 NSCLC; 107% with NCI-H460 lung; 91.2% in the assay with HOP-92 NSCLC. Also, the growth was 102% with NCI-H522 lung; 98.8% with A549/ATCC NSCLC; 96.8% in the assay on 786-0 renal; 119% in the assay on COLO 205 colon; 112% in the assay with DU-145 prostate; 86.3% in the assay with K-562 leukemia. Moreover, the growth with MALME-3M melanoma was 90.4%; in the assay with MDA-MB-231 breast, 113%; in the assay on RXF 393 renal it was 98.5%; with SF-268 CNS, 107%; with SF-295 CNS it was 83.3%; in the assay with SF-539 CNS, 106%. In addition, the growth in the assay with UACC-257 melanoma and in the assay with M14 melanoma was 103% throughout.

As for `COc1ccc(/C=C/C(=O)c2ccc(NC(=O)CSc3nnc(-c4cc(OC)c(OC)c(OC)c4)o3)cc2)cc1`, the growth was -17% (active) with NCI-H23 lung; 12.9% in the assay on NCI-H226 lung; 20.2% in the assay on NCI-H322M lung; 43.8% with HOP-62 NSCLC; 14.5% in the assay with NCI-H460 lung; -55.4% (active) with HOP-92 NSCLC. Besides, the growth is -76.4% (active) in the assay on NCI-H522 lung; 7.85% (active) in the assay with A549/ATCC NSCLC; -58.4% (active) in the assay on 786-0 renal; -61.1% (active) with COLO 205 colon; 4.04% (active) in the assay with DU-145 prostate; -52.2% (active) in the assay on K-562 leukemia. For the same compound, the growth in the assay on MALME-3M melanoma was -70.7% (active); in the assay with MDA-MB-231 breast it was -80.7% (active); in the assay on RXF 393 renal it was -84.3% (active); in the assay with SF-268 CNS, -76.7% (active); with SF-295 CNS it was 57.6%; with SF-539 CNS, -90.3% (active). In addition, the figures for the growth with UACC-257 melanoma and in the assay on M14 melanoma were 40.1% and -60.1% (active), respectively.

As for `O=c1c2ccccc2sc2c(N3CCCC3)nc3ccccc3c12`, the growth in the assay with NCI-H23 lung is 88.7%; in the assay with NCI-H226 lung, 81.3%; in the assay with NCI-H322M lung it was 110%; in the assay with HOP-62 NSCLC, 97.7%; with NCI-H460 lung, 96.7%; in the assay on HOP-92 NSCLC, 70.8%. Further, the growth in the assay with NCI-H522 lung is 100%; in the assay with A549/ATCC NSCLC, 103%; with 786-0 renal it was 102%; with COLO 205 colon, 116%; in the assay on DU-145 prostate, 99%; in the assay with K-562 leukemia, 86.5%. In addition, the growth in the assay on MALME-3M melanoma is 136%; in the assay with MDA-MB-231 breast, 90.5%; in the assay on RXF 393 renal, 103%; in the assay on SF-268 CNS it was 98.9%; in the assay on SF-295 CNS it was 115%; in the assay on SF-539 CNS it was 102%. Also, the values for the growth with UACC-257 melanoma and with M14 melanoma were 106% and 114%, respectively.

`Nc1nc(Cl)cc(NCc2ccc(CNc3cc(Cl)nc(N)n3)cc2)n1`: the growth in the assay on NCI-H23 lung was 75.7%; in the assay on NCI-H226 lung, 70.8%; in the assay on NCI-H322M lung, 102%; in the assay with HOP-62 NSCLC, 48.8%; in the assay with NCI-H460 lung, 115%; in the assay with HOP-92 NSCLC, 92.9%. The growth in the assay on NCI-H522 lung is 49.8%; in the assay with A549/ATCC NSCLC, 87.2%; with 786-0 renal, 101%; in the assay on COLO 205 colon, 103%; with DU-145 prostate, 96.4%; in the assay on K-562 leukemia, 47.8%. Also, the growth is 182% with MALME-3M melanoma; 83.1% with MDA-MB-231 breast; 90.9% in the assay on RXF 393 renal; 98.2% in the assay with SF-268 CNS; 105% in the assay with SF-295 CNS; 87.3% in the assay on SF-539 CNS. In addition, the growth in the assay with UACC-257 melanoma was 96%; in the assay on M14 melanoma, 133%.

As for `COc1ccc(Cl)cc1NC(=O)c1cc2c(n1C)-c1nc(NC(=O)C(C)C)sc1CC2`, the growth with NCI-H23 lung was 89.4%; in the assay on NCI-H226 lung, 61.3%; in the assay on NCI-H322M lung, 99.1%; with HOP-62 NSCLC, 85.7%; in the assay with NCI-H460 lung, 94%; with HOP-92 NSCLC it was 91%. The growth was 49.9% in the assay on NCI-H522 lung; 71.5% with A549/ATCC NSCLC; 88.1% with 786-0 renal; 96.8% in the assay on COLO 205 colon; 83.5% with DU-145 prostate; 79.8% in the assay on K-562 leukemia. In addition, the growth was 99.3% in the assay on MALME-3M melanoma; 30.5% in the assay with MDA-MB-231 breast; 101% in the assay on RXF 393 renal; 71.2% in the assay on SF-268 CNS; 92.5% with SF-295 CNS; -27.9% (active) with SF-539 CNS. The growth in the assay with UACC-257 melanoma is 88%; with M14 melanoma it was 84.8%.

The values above are taken from PubChem BioAssay (NCI).
